Calls of active or inactive are those of the source.
What was measured:
[1] = E. coli DRC41 culture turbidity changes, primary screen, E. coli filamentation inducer project, strain DRC41, OD650, 48 h (AID 1152);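 further: E. coli MC1000 strain DRC41 lacking acrAB efflux pump and sulA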; settings: E. coli DRC41 (acrAB sulA), higher = more signal, called active from +8 up or from −8 down
[2] = small-molecule binders of probe aLefty1, primary screen, biochemical, small-molecule microarray, 635/667 nm fluorescence (AID 1153); settings: higher = more signal;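 further: score merges spot fluorescence with signal-to-noise ratio from the scanned slide images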
[3] = PSAC antagonists in infected red cells, primary screen, cell-based, P. falciparum Indochina, OD700, 1 h (AID 1154); settings: P. falciparum Indochina infected RBC osmotic lysis, higher = more signal, called active from +8 up or from −8 down
[4] = PSAC antagonists in infected red cells, primary screen, cell-based, P. falciparum Indochina, OD700, 2 h (AID 1155);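 further: lysis reports solute entry through the parasite surface anion channel PSAC; channel blockers reduce lysis of infected cells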; settings: P. falciparum Indochina infected erythrocytes, osmotic lysis OD700; higher = more signal, called active from +8 up or from −8 down
[5] = osmotic lysis modulators in infected erythrocytes, primary screen, PSAC antagonist project, cell-based, P. falciparum Indochina, OD700, 3 h (AID 1156); settings: higher = more signal, called active from +8 up or from −8 down
[6] = PSAC antagonists in infected red cells, primary screen, cell-based, P. falciparum Indochina, OD700, 18 h (AID 1157); settings: P. falciparum Indochina infected erythrocytes, osmotic lysis OD700, 18 h; higher = more signal, called active from +8 up or from −8 down
[7] = modulators of S6 phosphorylation in cells, primary screen, cell-based, A549, cytoblot, luminescence, serum-stimulated (AID 1158); settings: A549 phospho-S6 cytoblot, 5 h, higher = more signal;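 further: serum-stimulated A549 lung adenocarcinoma cells; signal is phosphorylated S6 detected by cytoblot immunostaining with HRP secondary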
[8] = biological target: NADPH oxidase 2 (Homo sapiens) (UniProt P04839); experiment: NOX2-dependent H2O2 signal modulators, primary screen, NOX inhibitor project, cell-based, HEK293-NOX2, PMA-stimulated, Amplex Red fluorescence (AID 1159); settings: 45 min, higher = more signal, called active from +8 up or from −8 down; further: test concentration not given here
[9] = biological target: NADPH oxidase 4 (Homo sapiens) (UniProt Q9NPH5); experiment: NOX4-dependent H2O2 signal modulators, primary screen, NOX inhibitor project, cell-based, HEK293-NOX4, tetracycline-induced, Amplex Red fluorescence (AID 1160); settings: 45 min, higher = more signal, called active from +8 up or from −8 down
[10] = biological target: NADPH oxidase 5 (Homo sapiens) (UniProt Q96PH1); experiment: NOX5-dependent H2O2 signal modulators, primary screen, NOX inhibitor project, cell-based, HEK293-NOX5, Amplex Red fluorescence (AID 1161); settings: HEK293-NOX5, ionomycin, 45 min, higher = more signal
Chain of NADPH oxidase 5 (Homo sapiens) (Q96PH1 whole entry, looked up): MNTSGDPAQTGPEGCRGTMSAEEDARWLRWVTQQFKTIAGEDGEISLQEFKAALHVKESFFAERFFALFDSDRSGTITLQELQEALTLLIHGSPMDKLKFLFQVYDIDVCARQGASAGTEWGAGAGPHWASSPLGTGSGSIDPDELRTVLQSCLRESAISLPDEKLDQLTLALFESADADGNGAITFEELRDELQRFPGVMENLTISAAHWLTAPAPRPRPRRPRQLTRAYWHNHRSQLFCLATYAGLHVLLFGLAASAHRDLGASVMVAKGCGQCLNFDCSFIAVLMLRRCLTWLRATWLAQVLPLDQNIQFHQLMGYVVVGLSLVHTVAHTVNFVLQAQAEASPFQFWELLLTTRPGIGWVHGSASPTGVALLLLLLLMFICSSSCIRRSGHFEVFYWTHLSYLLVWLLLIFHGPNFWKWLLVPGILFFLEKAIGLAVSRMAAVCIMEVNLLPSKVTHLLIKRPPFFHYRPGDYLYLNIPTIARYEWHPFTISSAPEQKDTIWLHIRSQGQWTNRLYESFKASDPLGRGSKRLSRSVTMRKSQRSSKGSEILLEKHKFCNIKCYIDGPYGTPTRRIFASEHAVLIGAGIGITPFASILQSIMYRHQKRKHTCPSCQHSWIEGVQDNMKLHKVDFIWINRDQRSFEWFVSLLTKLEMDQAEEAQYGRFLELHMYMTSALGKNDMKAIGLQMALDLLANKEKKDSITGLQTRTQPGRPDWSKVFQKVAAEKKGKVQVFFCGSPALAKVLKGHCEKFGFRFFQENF

Chain of NADPH oxidase 2 (Homo sapiens) (P04839 whole entry, looked up): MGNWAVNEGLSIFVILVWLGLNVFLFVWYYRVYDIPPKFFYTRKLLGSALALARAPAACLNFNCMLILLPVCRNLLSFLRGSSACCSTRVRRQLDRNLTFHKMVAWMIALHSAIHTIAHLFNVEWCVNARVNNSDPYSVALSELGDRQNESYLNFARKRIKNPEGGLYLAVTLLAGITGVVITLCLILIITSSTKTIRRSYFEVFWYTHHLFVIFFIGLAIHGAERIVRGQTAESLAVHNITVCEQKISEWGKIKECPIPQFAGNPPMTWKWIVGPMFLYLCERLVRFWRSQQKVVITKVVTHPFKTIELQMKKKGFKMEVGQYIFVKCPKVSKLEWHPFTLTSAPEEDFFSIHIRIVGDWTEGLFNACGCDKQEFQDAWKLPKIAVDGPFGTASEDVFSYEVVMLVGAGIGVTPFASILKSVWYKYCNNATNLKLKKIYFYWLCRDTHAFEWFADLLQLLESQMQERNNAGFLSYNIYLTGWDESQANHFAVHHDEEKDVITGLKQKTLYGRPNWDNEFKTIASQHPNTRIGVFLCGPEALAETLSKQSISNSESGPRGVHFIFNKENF
Chain of NADPH oxidase 4 (Homo sapiens) (Q9NPH5 whole entry, looked up): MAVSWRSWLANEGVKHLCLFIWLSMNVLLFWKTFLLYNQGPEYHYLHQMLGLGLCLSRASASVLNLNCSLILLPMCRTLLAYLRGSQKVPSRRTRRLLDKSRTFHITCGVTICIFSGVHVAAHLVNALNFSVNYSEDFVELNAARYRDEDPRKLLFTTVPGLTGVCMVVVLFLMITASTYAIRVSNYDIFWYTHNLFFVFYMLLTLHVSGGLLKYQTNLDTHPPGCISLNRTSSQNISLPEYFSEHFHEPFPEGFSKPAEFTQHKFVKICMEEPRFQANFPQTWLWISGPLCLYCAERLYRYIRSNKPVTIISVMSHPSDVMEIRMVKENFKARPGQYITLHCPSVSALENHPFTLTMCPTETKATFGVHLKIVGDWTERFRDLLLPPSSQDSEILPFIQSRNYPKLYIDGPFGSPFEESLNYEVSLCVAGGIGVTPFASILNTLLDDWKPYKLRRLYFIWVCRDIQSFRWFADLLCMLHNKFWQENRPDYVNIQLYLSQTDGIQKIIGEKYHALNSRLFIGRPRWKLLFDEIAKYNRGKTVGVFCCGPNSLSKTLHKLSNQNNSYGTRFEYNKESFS

| SMILES | z-score [1] | composite z-score [2] | z-score [3] | z-score [4] | z-score [5] | z-score [6] | z-score [7] | z-score [8] | z-score [9] | z-score [10] |
| --- | --- | --- | --- | --- | --- | --- | --- | --- | --- | --- |
| Cc1ccc([C@H]2C(C(=O)O)=C[C@@H](C(C)C)N2S(=O)(=O)c2ccc(C)cc2)cc1 | -1.01 (inactive) | 0.121 | 0.297 (inactive) | 0.711 (inactive) | -0.539 (inactive) | 0.734 (inactive) | -0.365 | 0.79 (inactive) | -1.06 (inactive) | -0.32 |
| O=c1cccc(-c2ccc3ccccc3c2)o1 | 0.62 (inactive) | -0.0035 | 25.4 (active) | 10 (active) | -1.71 (inactive) | 1.1 (inactive) | -0.38 | -0.415 (inactive) | -4.41 (inactive) | -1.19 |
| CN(C)CCCC[C@@H]1NC(=O)[C@@H]2C[C@H](C(=O)NCCCCCN)[C@H](c3ccc(O)cc3)N2C1=O | 0.195 (inactive) | -0.056 | -0.327 (inactive) | 0.0694 (inactive) | 0.494 (inactive) | -0.0676 (inactive) | -0.431 | -0.487 (inactive) | -0.159 (inactive) | 0.701 |
| COC(=O)[C@@]1(Cc2ccc(F)cc2)[C@H]2c3cc(C(=O)N(C)C)n(CCCNc4ccc(C(F)(F)F)cc4Cl)c3C[C@H]2CN1C(=O)c1ccccc1 | -1.74 (inactive) | 0.634 | 1.36 (inactive) | 0.986 (inactive) | 0.277 (inactive) | 1.33 (inactive) | -0.0991 | 0.844 (inactive) | 0.619 (inactive) | 0.897 |
| O=C1c2ccccc2[C@](Cc2ccccc2I)(C(=O)O)[C@H](c2ccc(CO)cc2)N1Cc1ccccc1C(F)(F)F | -0.0668 (inactive) | 0.215 | 3.59 (inactive) | 1.01 (inactive) | 0.737 (inactive) | 0.915 (inactive) | -0.419 | 1.66 (inactive) | -0.832 (inactive) | -0.533 |
| CN1C(=O)C2C=CC(C(O)C(c3ccccc3)c3ccccc3)N(Nc3ccccc3)C2C1=O (stereo not given) | -2.34 (inactive) | 0.516 | 1.63 (inactive) | 2.15 (inactive) | 0.742 (inactive) | 1.12 (inactive) | -0.946 | -1.39 (inactive) | -4.91 (inactive) | -2.44 |
| COc1ccc([Si](C)(C)[C@H]2[C@H](CC(=O)N3CCC[C@H]3CO)O[C@@]3(C(=O)N(Cc4cccc(N5CCC5=O)c4)c4ccccc43)[C@@H]2C)cc1 | 0.689 (inactive) | 0.233 | 6.65 (inactive) | 1.06 (inactive) | 1.47 (inactive) | 0.696 (inactive) | 0.249 | 1.91 (inactive) | 0.777 (inactive) | 4.69 |
| CCOC(=O)C1=CC[C@@H](c2ccccc2)N(S(=O)(=O)c2ccc(C)cc2)[C@H]1c1ccc(C#N)cc1 | -1.38 (inactive) | 0.161 | 1.92 (inactive) | 0.858 (inactive) | 0.224 (inactive) | 0.705 (inactive) | -0.882 | 0.428 (inactive) | -1.1 (inactive) | 0.0836 |
| CCOC(=O)N1C(c2ccc(OCCCO)cc2)=NC(C(=O)OC)N1C(=O)OCC (stereo not given) | 1.28 (inactive) | 0.371 | 20.5 (active) | 2.44 (inactive) | 0.873 (inactive) | -1.07 (inactive) | 1.02 | -1.43 (inactive) | 0.403 (inactive) | 0.203 |
| COC(=O)[C@@]1(Cc2ccccc2)[C@H]2c3cc(C(=O)N(C)C)n(Cc4cc(F)c(F)c(F)c4)c3C[C@H]2CN1C(=O)c1ccccc1 | -1.61 (inactive) | 0.611 | 8.57 (active) | 1.65 (inactive) | 0.893 (inactive) | 1.4 (inactive) | -0.0786 | -0.0214 (inactive) | 1.57 (inactive) | 2.13 |
